The text below walks through data of ChEMBL document CHEMBL3988442, “University of Dundee, Small-Polar-MMV Screening Library” (2021).

Each structure is given as a SMILES string. Among all 48,000 compounds or so, about 13,000 (27%) showed an effect of 50% or more. This is one part of the list.

The experiment deals with Wolbachia pipientis. Kind of experiment: Anti-Wolbachia Cell-Based Screen. The format is functional. Also on record: scale not given: in the data most compounds retested in dose-response had high values. As to conditions: 5 µM.
Turning to `Cc1nc(CO[C@H]2CN(C(=O)c3cccnc3)[C@@H]3COC[C@H]23)cs1`, the “Percent Effect” value is on record as -38.06%.
The result for `Cc1ccc(CN2CCC(CNC(=O)Cn3cncn3)CC2)cc1` reads -4.206%.
`O=C(NCC1(c2ccc(F)cc2)CCC1)N1CCC2(C1)OCCO2`: the “Percent Effect” value was determined as -19.46%.
`Cc1ccc(C(=O)NC2CCN(C(=O)NCc3ccccn3)CC2)o1`: the “Percent Effect” value was 118.1%.
The result for `O=C1COC[C@H]([C@H](O)c2ccc(NC(=O)c3cccnc3)cc2)N1` reads -8.221%; that for `CC(=O)c1cc(CC(=O)N2CCN(S(=O)(=O)c3ccccc3)CC2)cs1`, -20.85%.
With `CCC(=O)Nc1cccc(OCC(=O)N2C[C@H]3CC[C@H]2C3)c1`, the “Percent Effect” value stood at 93.75%.
Under `CC(C)(C)OC(=O)N1CCCN(Cc2ccon2)c2ccccc21` stands 7.757%; under `CCN(CC)C(=O)[C@@H]1C[C@@H](NC(=O)c2cccc(N(C)C)c2)CN1C`, -6.856%.
The result for `CC(C)C(NC(=O)NCCNc1ncccn1)c1cccs1` (stereo not given) reads 99.08%; that for `CCC(CC)(CC(=O)OC)NC(=O)Nc1nnc(-c2ccccn2)s1`, -2.114%.
The result for `CCc1n[nH]c(C2CN(C(=O)c3cnc(C)cn3)CCO2)n1` (stereo not given) reads 99.84%.
As for `CN(C)c1ncnc2c1CCN(S(=O)(=O)c1ccccc1C(F)(F)F)C2`, the “Percent Effect” value is 15.95%.
On to `CC(C)n1c(C(=O)N2CCCC2)nc2c1CCN(C)C2.O=C(O)C(F)(F)F`, for which the “Percent Effect” value was -17.76%.
Under `O=C(Nc1cccnc1-n1cncn1)C1CCC1` stands -13.11%.
The result for `CCc1ncc2c(n1)CN(C(C)C(=O)N1CCOCC1)CC2` (stereo not given) reads -13.62%; that for `CCc1nc2ccccc2c(=O)n1CC1(O)CCN(C(=O)C2CC2)CC1.Cl`, 111.9%.
Turning to `CCCc1cc(C(=O)N2CCCN(c3cccnn3)CC2)[nH]n1`, the “Percent Effect” value is listed as -4.631%.
Under `Cc1cc(C)n(CC2CCCCN2CCC(=O)Nc2cc(C)on2)n1` (stereo not given) stands 105.6%; under `O=C(c1cocn1)N1CCC2(CC1)CC(OCC1CC1)CO2` (stereo not given), 7.124%.
Under `Cc1oc(-c2ccsc2)nc1CC(=O)NCCS(C)(=O)=O` stands -2.536%; under `CCCc1nnc(NC(=O)NC2CCOc3ccccc32)s1` (stereo not given), -4.049%.
Under `CCC(=O)N1Cc2nnc(C3CCOCC3)n2C(Cc2c[nH]cn2)C1` (stereo not given) stands -1.737%; under `O=C(C1CN(CC2CC2)CC12CCOCC2)N1CCOCC1.O=C(O)C(F)(F)F` (stereo not given), 0.7969%.
As for `Cc1cnn(CCNCc2cc(C)no2)c1`, the “Percent Effect” value is on record as 0.9077%.
Under `Cc1ccc(-c2nc(CN3CCc4nn(C)c(=O)cc4C3)co2)cc1` stands -7.957%.
For the compound `Cc1nc2n(n1)CCN(S(=O)(=O)c1ccc(OC(F)(F)F)cc1)C2`, the “Percent Effect” value is listed as -10.24%.
For the compound `O=C(c1ccccc1)N1CCO[C@@H]2CN(Cc3ccc[nH]3)C[C@@H]2C1`, the “Percent Effect” value stood at 106.1%.
The result for `CC(=O)N1CC(=O)N(c2cnn(C)c2)CC12CCN(Cc1ccsc1)C2.O=C(O)C(F)(F)F.O=C(O)C(F)(F)F` (stereo not given) reads 4.027%.
In the case of `CS(=O)(=O)N1CCC2(CC1)CC(Oc1ccccn1)CO2.O=C(O)C(F)(F)F` (stereo not given), the “Percent Effect” value is recorded as 10.24%.
For `Cc1ccnc(OC[C@@]23CCO[C@@H]2CCN(c2ncccn2)C3)n1.O=C(O)C(F)(F)F`, the “Percent Effect” value turned out to be -11.59%.
Under `CCN(CCNC(=O)C1CCN(C(C)=O)CC1)c1ccccc1C` stands -4.01%; under `O=C(COc1ccccc1)NCC1CCN(Cc2ccsc2)CC1`, 115.8%; under `COc1cc(NC(=O)NC(C2CC2)C2CC2)ccc1N1CCOC1=O`, -4.711%.
With `O=C(NCC1CCOC1)c1csc(-c2cccc(Cl)c2)n1` (stereo not given), the “Percent Effect” value is 7.495%.
For the compound `O=C(NCc1nc2cc(F)ccc2[nH]1)c1ccc[nH]1`, the “Percent Effect” value is recorded as 85.11%.
For `c1ncn(CC2CN(CC3CCCCC3)CCO2)n1` (stereo not given), the “Percent Effect” value stood at 107.8%.
Regarding `CC1(C(=O)NCCc2ccc(F)cc2)CCOCC1`, the “Percent Effect” value was 104.4%.
Consider `c1cnn(CC2CN(c3ncnc4ccsc34)CCO2)c1` (stereo not given), for which the “Percent Effect” value is -13.22%.
The result for `CN(C(=O)CCNC(=O)C1COc2ccccc21)c1ccccc1` (stereo not given) reads 1.32%; that for `Cc1nsc(N2CCN(Cc3cccc(F)c3)CC2)n1`, -33.99%; that for `COc1ccc2c(C)nc(N3CCN([C@H]4CCCC[C@@H]4O)CC3)nc2c1`, -5.01%.
The result for `Cc1cccc(Nc2nccnc2C2CCCN(CC(=O)N(C)C)C2)n1` (stereo not given) reads 110.8%; that for `COc1ccc(F)c(CN2CCCC(O)(CNCC(C)(C)C)C2=O)c1` (stereo not given), 1.776%; that for `COc1ccccc1OC1CCN(C(=O)c2cnc(C)s2)CC1`, 3.926%.
Under `O=C(NCCN1CCNCC1)c1nc2ccccc2c(=O)[nH]1` stands -2.833%; under `O=C1Nc2ccccc2C12CCCN(Cc1ccc3c(c1)OCCO3)C2` (stereo not given), -17.7%; under `CCc1nccc(CN2CCCC(CNC(=O)c3occc3C)C2)n1` (stereo not given), 4.372%.
Consider `Cn1ccnc1CN1CCC2(CC1)COCCN(S(C)(=O)=O)C2.O=C(O)C(F)(F)F`, for which the “Percent Effect” value is 104.9%.
Regarding `O=C1CCCc2occ(C(=O)N3CCCC4(CCNC4)C3)c21` (stereo not given), the “Percent Effect” value is listed as -0.7654%.
Under `O=C(O)C(F)(F)F.O=C(O)C(F)(F)F.c1ccc(CN2CCc3ncnc(C4CC4)c3CC2)nc1` stands -2.713%; under `Cc1cnn(CC2CCCN2CC(=O)N(C)Cc2ccc(C)o2)c1` (stereo not given), 15.94%.
Under `CCOc1ccc(C(F)(F)F)cc1NCc1cc(C)on1` stands -4.345%; under `O=C(C1CC1)N1C[C@H]2CCCN(S(=O)(=O)c3ccc4c(c3)CCC4)[C@H]2C1`, 109.7%.
Under `Cc1nn(C)c2cnn(C(C)C(=O)NCc3cccnc3)c12` (stereo not given) stands 10.06%; under `CN1CCN(Cc2noc(-c3cc(-c4ccc(F)cc4)n[nH]3)n2)CC1`, -13.75%; under `Cn1c(NCC(=O)N2CCCC2)c(C#N)c(=O)n(C)c1=O`, 6.318%.
Take `O=C(c1ccco1)N1CCOCC2(C1)CN(c1ccccn1)C(=O)CO2` (stereo not given): the “Percent Effect” value is 92.62%.
Regarding `CC(=O)c1cccc(NC(=O)CN2CCCCC2C)c1` (stereo not given), the “Percent Effect” value is on record as -9.973%.
Regarding `COc1cccc(CN2CC(O)CN(C(=O)C3CCC3)CC2=O)c1OC` (stereo not given), the “Percent Effect” value amounted to 107.9%.
`c1cnnc(N2CCCC(NCc3ccncc3)C2)c1` (stereo not given): the “Percent Effect” value is 0.6717%.
Turning to `COc1cccc(C(O)CN2CCN(c3cccc(C)c3)CC2)c1` (stereo not given), the “Percent Effect” value is 140.6%.
For `Cn1cc(CN2CC[C@@H]3[C@@H](CCC(=O)N3CCc3ccccc3)C2)cn1`, the “Percent Effect” value was -6.541%.
Under `CN(Cc1cccs1)C(=O)CN1CCCC1Cn1cncn1` (stereo not given) stands 4.485%; under `Cc1cccc(N2CCN(CCC(=O)NCc3nnc[nH]3)CC2)c1`, -0.9949%.
Under `Cc1ccc2c(n1)N(CCN(C)C)CCN(C(=O)N1CCOCC1)C2` stands -2.22%; under `CCc1nc2c(N3CCC4(CC3)CNC(=O)C4)ncnc2o1`, 4.745%; under `CC(C)(C)C(=O)NCCn1ccc(-c2ccncc2)n1`, -1.821%.
For `CC1CN(CC(=O)Nc2cccnc2)CCN1c1nccs1` (stereo not given), the “Percent Effect” value is on record as 0.898%.
Take `CCN(CC)CC(=O)Nc1ccc(-n2ccc(C(N)=O)n2)cc1`: the “Percent Effect” value was -9.684%.
On to `CCOCC1CN(S(C)(=O)=O)Cc2cnn(CC3CCOCC3)c21.O=C(O)C(F)(F)F` (stereo not given), for which the “Percent Effect” value was -18.06%.
Under `CS(=O)(=O)CCSc1cccc(C#N)c1` stands -1.405%; under `N#CCCN(CCC#N)C(=O)c1ccc(OCC2CC2)cc1`, 8.167%.
Regarding `COC1CN(C(=O)NC2CCCC2)CCC(=O)N(C)c2ccccc21` (stereo not given), the “Percent Effect” value was determined as 116.2%.
On to `CCOc1ccc(C2CC(=O)NCc3nc(N)sc32)cc1CO` (stereo not given), for which the “Percent Effect” value is on record as 4.923%.
Under `Clc1ccccc1-c1nc(CNCCn2cccn2)cs1` stands -5.873%.
With `Cc1c(NCCOCC(F)(F)F)cccc1C(=O)N1CCCC1`, the “Percent Effect” value was 1.47%.
The result for `CC(=O)NCCNc1nc(-c2ccccn2)nc2c1c(C)nn2C` reads -13.51%; that for `CCO[C@H]1CN(C)C[C@@H]1NC(=O)c1c[nH]nc1C1CCCCC1`, -8.959%.
The result for `O=C1NCC[C@]12CN(Cc1ccoc1)C[C@H]2c1ccccc1` reads -11.19%; that for `CCS(=O)(=O)N1CCOC2(CCCN(c3ccccn3)C2)C1.O=C(O)C(F)(F)F` (stereo not given), -10.79%.
The result for `O=C(O)C(F)(F)F.O=C(c1cnc2ccccc2c1)N1CCC2(CCN2c2ncccn2)C1` (stereo not given) reads 69.16%; that for `Cc1csc(C(=O)N2CCC(O)(CN3CCc4ccccc4C3)C2)c1` (stereo not given), 114.3%.
For `Cc1cc(-c2ccc(=O)n(CCNC(=O)C3CCC3)n2)c(C)o1`, the “Percent Effect” value turned out to be 82.02%.
Consider `O=C(c1cc2c(s1)CCN2C(=O)C1CC1)N1CCCC1`, for which the “Percent Effect” value is listed as -2.581%.
Under `CC(=O)N1C[C@H](NS(=O)(=O)N2CCCC2)[C@@H](c2ccc(C)o2)C1` stands -3.445%.
`Cc1cc(F)ccc1CN1CCCC2(C1)OCCO2`: the “Percent Effect” value is recorded as -1.552%.
Turning to `COc1ccc(CCNC(=O)C2CCCOC2)c(Cl)c1` (stereo not given), the “Percent Effect” value is listed as 0.5663%.
Regarding `C=C(C)CNc1nc(CS(=O)(=O)c2ccccc2)cs1`, the “Percent Effect” value was -10.96%.
On to `Cc1cccc(C(=O)N2CCCC2c2c(C)n[nH]c2C)c1` (stereo not given), for which the “Percent Effect” value is given as 0.2093%.
Under `CC1CCC(N2CCC(NS(=O)(=O)CCCF)CC2)CC1` (stereo not given) stands -1.792%; under `CNC(=O)CS(=O)(=O)Cc1cc(Cl)c2c(c1)OCCCO2`, 7.566%; under `Cc1nc2c(c(=O)n1C)CCN(C(=O)Cn1cccc1)CC2`, 14.88%.
The result for `Cc1cc(C2CCCN2C(=O)NCc2cccnc2OC(C)C)on1` (stereo not given) reads 10.48%; that for `O=C(c1cccc(S(=O)(=O)NCCc2nccs2)c1)N1CCOCC1`, -12.77%.
